Only some compounds are listed: those with a hit (about 1.8% of all), similar ones and a draw of the others.
Fam108B counter = mouse Fam108B serine hydrolase inhibitors, primary screen, counter-screen for RBBP9 inhibitor project, biochemical, fluorescence polarization | recombinant Fam108B, FP-Rh probe fluorescence polarization | inhibition, % at 9.51 µM | 0.33% of 300,000 active;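 active = inhibition above the screen mean inhibition plus 3 SD, computed separately per campaign, cut at about 18% in these data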;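 also: inhibitors lower polarization as less probe binds the enzyme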
LYPLA1 counter = LYPLA1 inhibitors, primary screen, counter-screen for PME1 inhibitor project, biochemical, fluorescence polarization, FP-Rh probe ABPP. Acyl-protein thioesterase 1 (Homo sapiens), O75608. inhibition, % at 5.9 µM. AID 2174, 2009. 0.16% of 320,000 active. recombinant LYPLA1;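 active = inhibition above the mean of all tested compounds plus 3 SD, set per campaign, cut at about 14% in these data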;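 also: inhibitors block serine hydrolase probe labeling of LYPLA1 so polarization falls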
Target sequence (O75608 whole entry, looked up): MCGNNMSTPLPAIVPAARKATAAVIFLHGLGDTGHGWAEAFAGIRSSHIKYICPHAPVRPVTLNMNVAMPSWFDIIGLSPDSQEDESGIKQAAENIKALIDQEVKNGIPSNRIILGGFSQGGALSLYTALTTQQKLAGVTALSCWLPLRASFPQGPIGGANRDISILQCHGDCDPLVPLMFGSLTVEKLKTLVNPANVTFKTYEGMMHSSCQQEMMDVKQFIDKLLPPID
GSTO1 inh = inhibitors of recombinant GSTO1, primary screen, counter-screen for RBBP9 inhibitor project, biochemical, fluorescence polarization | 1.1% of 300,000 active | activity-based probe fluorescence polarization | AID 1974, 2009 | inhibition, % at 5.96 µM;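 active = inhibition above the campaign mean inhibition plus 3 SD, cut at about 35% in these data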
Target sequence (P78417 whole entry, looked up): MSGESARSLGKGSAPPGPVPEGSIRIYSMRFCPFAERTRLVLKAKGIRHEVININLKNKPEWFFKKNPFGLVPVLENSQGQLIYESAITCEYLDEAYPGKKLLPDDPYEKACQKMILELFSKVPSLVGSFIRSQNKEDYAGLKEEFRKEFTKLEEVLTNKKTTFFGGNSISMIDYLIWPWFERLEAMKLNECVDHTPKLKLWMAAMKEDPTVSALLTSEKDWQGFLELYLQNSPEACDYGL
PME-1 inh = PME-1 inhibitors via competitive probe labeling, primary screen, biochemical, fluorescence polarization, FP-Rh probe, HTS; 0.53% of 320,000 active; inhibition, % at 5.9 µM; AID 2130, 2009; recombinant PME-1; Protein phosphatase methylesterase 1 (Homo sapiens), Q9Y570;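 active = inhibition above the campaign mean of all compounds plus 3 SD, cut at about 26% in these data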;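 also: competitive labeling of PME-1 active site by serine hydrolase directed probe; inhibitors block probe labeling so polarization falls and inhibition rises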
PAD4 FP inh = human PAD4 inhibitors, primary screen, biochemical, fluorescence polarization, 1536-well format; recombinant PAD4, RCA probe fluorescence polarization; 0.41% of 330,000 active; inhibition, % at 6.36 µM; AID 485272, 2010;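 active = percent inhibition above a cutoff equal to the mean of all tested compounds plus 3 SD, cut at about 15% in these data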
LYPLA2 inh = LYPLA2 inhibitors, primary screen, counter-screen for PME1 inhibitor project, biochemical, fluorescence polarization, FP-Rh probe ABPP | recombinant LYPLA2 | inhibition, % at 5.9 µM | Acyl-protein thioesterase 2 (Homo sapiens), O95372 | AID 2177, 2009 | 0.38% of 320,000 active;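 active = inhibition above the screen-wide mean plus 3 SD, limit set per campaign, cut at about 26% in these data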
GSTO1 confirm = GSTO1 inhibitor hit confirmation, counter-screen for RBBP9 inhibitor project, biochemical, fluorescence polarization, triplicate; shares compounds with GSTO1 inh; recombinant GSTO1, probe fluorescence polarization; inhibition, % at 5.96 µM; 54% of 2,400 active; AID 2176, 2009;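 active = inhibition above the primary screen's cutoff, its mean inhibition plus 3 SD, cut at about 35% in these data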;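 also: loss of polarization as inhibitors block binding of rhodamine sulfonate ester activity probe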
LYPLA2 conf = LYPLA2 inhibitors, retest, confirmation, counter-screen for PME1 inhibitor project, biochemical, fluorescence polarization, FP-Rh probe ABPP. recombinant LYPLA2. inhibition, % at 5.9 µM. shares compounds with LYPLA2 inh. 72% of 1,100 active;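 active = mean inhibition across replicates above the hit cutoff set in the primary screen, cut at about 26% in these data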;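 also: blocked labeling of the enzyme by serine hydrolase FP-Rh probe lowers polarization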
A number is an active result; n = inactive; x = not tested or not shown.

SMILES	Fam108B counter	LYPLA1 counter	GSTO1 inh	PME-1 inh	PAD4 FP inh	LYPLA2 inh	GSTO1 confirm	others
Cc1cc(C)c(S(=O)(=O)Nc2cc(SCC(=O)O)c(O)c3ccccc23)cc1C	n	n	90	n	49	30	n	LYPLA2 conf=n
CCNc1nc(NCC)n2c(SCC(=O)c3ccc(C(C)C)cc3)nnc2n1	n	n	95	n	n	n	87
COc1cccc(N=Nc2ccc(O)c3ncccc23)c1	n	n	38.6	n	n	n	n
CN(C)Cc1cc(O)c(CN(C)C)cc1O	n	n	53.2	n	n	n	n
Cc1cccc(CC(=O)Nc2ccon2)c1	n	n	59	n	n	n	n
CCOC(=O)c1sc(N2N=C(C)/C(=C\c3ccc(OCC(=O)OC)cc3)C2=O)nc1C	n	n	39	n	n	n	n
O=[N+]([O-])c1ccc2c(c1N1CCCCC1)=NC1(CCCCC1)[N+]=2[O-]	n	n	57	n	n	n	n
Cc1ccc(O)c(O)c1	n	n	55	n	n	n	n
Cc1cc(C(=O)CSc2nnnn2C)c(C)n1-c1cccc(F)c1	n	n	n	n	n	n	x
COc1cccc(CN(C)C(=O)c2ccc(COc3ccc(Cl)cc3)cc2)c1OC	n	n	n	n	n	n	x
O=[N+]([O-])c1ccccc1N/N=C/c1cccc(O)c1O	n	n	49	n	n	n	n
CC(C)[C@H]1COCCS(=O)(=O)N1Cc1ccccc1-c1ccc(F)cc1	x	x	x	x	n	x	x
O=C(CCc1ccc(O)cc1)c1c(O)cc(O)cc1O	n	n	46	n	n	n	n
CC(C)Oc1ccc(C(=O)Nc2cccc(S(=O)(=O)N3CCCC3)c2)cc1	x	x	x	x	n	x	x
CC1(OC(=O)C2CCCC2)C(=O)C=C2C=C(c3ccsc3)N(CCCCO)C=C2C1=O (stereo unspecified)	n	n	44	n	n	n	n
O=C(Nc1nc2cc3c(cc2s1)OCCO3)c1cccs1	n	n	n	n	n	n	x
CN=c1scc(C)n1/N=C/c1ccc(O)c(O)c1O	n	n	74	n	n	n	n
Cc1ccc[n+](CC(=O)Nc2ccc([N+](=O)[O-])cc2)c1	n	n	91	n	n	n	95
COc1ccc(CC(=O)OCCc2cc3cc(OC)c(OC)cc3c(=O)o2)cc1	x	n	x	n	n	n	x
O=C1C(=O)N(CCS(=O)(=O)c2ccccc2)c2ccc(Cl)cc21	n	n	43	n	n	n	n
CCCCN1C(=O)c2cccc3cc(O)cc(c23)C1=O	n	n	n	n	n	n	x
CC1=CC(=Nc2c(C)n(C)n(-c3ccccc3)c2=O)C=CC1=O	n	n	74.2	n	n	n	40.7
O=C(O)c1ccccc1NS(=O)(=O)c1cccc(C(F)(F)F)c1	n	n	n	n	n	n	x
O=C(COC(=O)/C=C/c1ccc(C(F)(F)F)cc1)NC(=O)NCc1ccco1	x	n	x	n	n	n	x
N#CC(C#SN)=C1CCCCC1	n	n	51.6	n	n	n	n
CCc1ccc(NC(=O)CSc2nncn2-c2cccnc2)cc1	n	n	n	n	n	n	x

High-throughput results (PubChem)
